Most compounds without a hit are left out; they make up all but 18% or so of the library.
VDR inh: vitamin D3 receptor (human) inhibition; P11473; VDR-SRC2-3 peptide fluorescence polarization, 2 h; Potency, µM, for the others: max response, negative = inhibition, hits mostly inhibitors; hit rate 0.93% among 400,000; AID 504847
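VDR–SRC2-3 interaction, FP format. Cmpds 23 nl via pintool, brief spin, 2 h ambient incubation.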
TDP1 block: blocks human tyrosyl-DNA phosphodiesterase 1; recombinant TDP1, AlphaScreen DNA substrate cleavage; Potency, µM (series often up to 130 µM), inactives show at the highest dose activity change, negative = inhibition, usual class: inhibitors; hit rate 0.28% among 350,000; note: nearly all actives have a fitted effect of over 40% in size
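AlphaScreen read-out: signal falls as enzyme removes the 3' tyrosine-FITC from a 5'-biotinylated DNA oligo (15 nM, 5 min, RT). Enzyme was E. coli-made recombinant Tdp1 at 1 nM, exposed to compound for 15 min beforehand; beads 10 ug/ml, 10 min.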
KAT2A inh: blocks human GCN5L2 histone acetyltransferase; Q92830; GCN5L2 HAT assay, ThioGlo1 CoA-SH fluorescence; Potency, µM (highest dose often 58.9 µM), for the others: at the top dose activity change, negative = inhibition, most hits filed as inhibitors; hit rate 0.21% among 390,000; AID 504327
Target sequence (Q92830 whole entry, looked up): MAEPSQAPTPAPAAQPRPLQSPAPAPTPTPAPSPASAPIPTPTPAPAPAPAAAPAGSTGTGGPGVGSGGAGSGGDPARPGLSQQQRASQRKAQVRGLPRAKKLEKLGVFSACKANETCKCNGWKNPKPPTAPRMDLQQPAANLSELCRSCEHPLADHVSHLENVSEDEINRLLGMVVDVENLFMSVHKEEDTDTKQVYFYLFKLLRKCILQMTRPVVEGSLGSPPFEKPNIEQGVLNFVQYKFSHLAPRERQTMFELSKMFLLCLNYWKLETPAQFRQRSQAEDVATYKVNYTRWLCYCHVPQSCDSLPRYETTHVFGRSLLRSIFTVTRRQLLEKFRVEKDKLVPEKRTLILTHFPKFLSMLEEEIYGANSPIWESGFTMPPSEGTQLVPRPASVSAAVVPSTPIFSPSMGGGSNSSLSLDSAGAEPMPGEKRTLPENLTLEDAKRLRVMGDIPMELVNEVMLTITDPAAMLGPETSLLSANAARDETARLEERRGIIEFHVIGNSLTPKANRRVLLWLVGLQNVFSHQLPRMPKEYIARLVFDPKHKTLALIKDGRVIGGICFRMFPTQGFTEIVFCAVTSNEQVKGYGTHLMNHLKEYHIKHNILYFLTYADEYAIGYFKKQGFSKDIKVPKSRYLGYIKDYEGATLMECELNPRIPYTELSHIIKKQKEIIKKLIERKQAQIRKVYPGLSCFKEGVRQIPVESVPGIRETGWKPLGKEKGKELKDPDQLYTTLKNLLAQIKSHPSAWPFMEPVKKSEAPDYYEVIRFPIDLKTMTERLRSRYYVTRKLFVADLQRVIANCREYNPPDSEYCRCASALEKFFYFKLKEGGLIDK
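Fluorescence readout, Ex340nm/Em540nm: ThioGlo1 (50uM final) reacts with free CoA thiol released as 20nM GCN5L2 acetylates H3(1-25) peptide (75uM) using acetyl-CoA (70uM). Compound and enzyme sat 15 min beforehand; 20 min room-temperature reaction.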
PLK1 PBD block: PLK1 (human) polo-box domain binding inhibition; P53350; Plk1 PBD binding of FITC phosphopeptide, fluorescence polarization; Potency, µM, inactives show max response, negative = inhibition, usual class: inhibitors; hit rate 2.8% among 360,000; AID 720504; note: series mostly up to about 57 µM; nearly all actives have a fitted effect of over 65% in size
DT40 TDP1 no CPT: qHTS for Inhibitors of human tyrosyl-DNA phosphodiesterase 1 (TDP1): qHTS in cells in absence of CPT; DT40 Tdp1-/- hTDP1 cells, no CPT, ATP luminescence, 48 h; Potency, µM (highest dose often 46.2 µM), without a hit: at the top dose activity change, negative = growth inhibition, hits mostly inhibitors; hit rate 15% among 420,000; AID 686978, 2013; note: nearly all actives have a fitted effect of over 55% in size
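Readout: luminescence from CellTiter-Glo after 30 min in the dark at RT. Cells: DT40 Tdp1-/- with stable hTDP1, 400/well. Exposure: compounds alone, ≥48 hr, 37 °C.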
TDP1 cell CPT: DT40-hTDP1 cell growth loss with CPT. hit rate 12% among 420,000. chicken DT40 Tdp1-/-;hTDP1 cells + 20 nM CPT, ATP luminescence, 48 h. Potency, µM (top dose mostly 46.2 µM), for inactives: at the top dose activity change, negative = growth inhibition, most hits filed as inhibitors; note: nearly all actives have a fitted effect of over 55% in size
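Chicken DT40 Tdp1-/- cells stably complemented with human TDP1 were seeded at 400 cells/well in medium containing 20 nM camptothecin, exposed to pin-transferred compounds, and grown at 37 °C for at least 48 hr. Viability was read as ATP luminescence.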
Active calls of the source: *; [ ] = remark or other dose. Calls come from the whole dose curve; as a rule, active = well fitted curve in the direction sought with a large enough effect; inconclusive = small, poorly fitted or top-dose-only effect, or another doubt; inactive = no such curve, though single readings can be large; an effect the other way counts as inactive or inconclusive. % is set by controls: 0 for no effect and ±100 for the full control effect; potency is the fitted concentration of half-maximal effect.

For Cc1ccccc1NC(=O)c1ccc(Nc2c([N+](=O)[O-])cc([N+](=O)[O-])c3ccccc23)cc1 the results were VDR inh 2%, TDP1 block 4%, KAT2A inh 22%, PLK1 PBD block -3%, DT40 TDP1 no CPT 23µM* and TDP1 cell CPT inconclusive.
Screening CN(Cc1ccon1)C(=O)c1cnn(-c2ncc3c(n2)-c2ccccc2CCC3)c1C1CC1 returned DT40 TDP1 no CPT inconclusive and TDP1 cell CPT -2%[9.04 µM].
`C[C@@H]1CN([C@@H](C)CO)C(=O)c2cc(-c3cccnc3)cnc2O[C@H]1CN(C)C(=O)c1cccc(F)c1` gave PLK1 PBD block -2%, DT40 TDP1 no CPT 6% and TDP1 cell CPT 15%.
Cn1nc(C(=O)OCC(=O)Nc2cccc(S(=O)(=O)N3CCCC3)c2)c2ccccc2c1=O was read as VDR inh 1%, TDP1 block 1%, KAT2A inh 12%, PLK1 PBD block 2%, DT40 TDP1 no CPT -27% and TDP1 cell CPT -28%.
`Cn1c(=O)c2c(nc(C3CC4C5CCC(C5)C4C3)n2C)n(C)c1=O` (stereo unspecified) gave VDR inh -22%, PLK1 PBD block -9%, DT40 TDP1 no CPT 16µM* and TDP1 cell CPT inconclusive.
Screening O=C1NC(=O)/C(=C/c2ccc3c(c2)OC(F)(F)O3)S1 returned VDR inh inconclusive and KAT2A inh -15%.
Screening O=C(N/N=C/c1ccc(O)c(O)c1)c1cc(-c2ccccc2)nc2ccccc12 returned VDR inh -9%, TDP1 block 7%, KAT2A inh -11%, PLK1 PBD block 2%, DT40 TDP1 no CPT inconclusive and TDP1 cell CPT 8.2µM*.
`CCc1nc2ccc(C(=O)NC3CCN(Cc4ccccc4)CC3)cn2c1N(C)Cc1cc2ccccc2s1` gave PLK1 PBD block 0%, DT40 TDP1 no CPT 21µM* and TDP1 cell CPT 26µM*.
For CC(C)C(C(=O)Nc1ccncc1)c1ccc(Cl)cc1 (stereo unspecified) the results were VDR inh -15%, TDP1 block 1%, KAT2A inh 0%, PLK1 PBD block -17%, DT40 TDP1 no CPT 16µM* and TDP1 cell CPT inconclusive.
`COc1cc(CN2CCN(Cc3ccc(SC)cc3)CC2)cc(OC)c1O` gave VDR inh 27%, TDP1 block -4%, KAT2A inh 1%, PLK1 PBD block -8%, DT40 TDP1 no CPT -18% and TDP1 cell CPT -21%.
For C/C(=N\OCC(=O)OCC(=O)NC(=O)c1ccccc1)c1ccc2c(c1)OCO2 the results were VDR inh 6%, KAT2A inh 1%, PLK1 PBD block 8%, DT40 TDP1 no CPT -13% and TDP1 cell CPT 2%.
`CCOc1ccc(CCNS(=O)(=O)c2c(C)n[nH]c2C)cc1OCC` gave VDR inh -1%, TDP1 block 2%, KAT2A inh 1%, PLK1 PBD block -23%, DT40 TDP1 no CPT -18% and TDP1 cell CPT 21µM*.
Screening Nc1ccc(S(=O)(=O)C(F)(F)F)cc1N returned VDR inh 5%, TDP1 block 0%, KAT2A inh 11%, PLK1 PBD block -12%, DT40 TDP1 no CPT -17% and TDP1 cell CPT 2%.
`COc1ccccc1N1CCN(C(=O)CN2C(=O)c3cccc4cccc(c34)C2=O)CC1` gave VDR inh -3%, TDP1 block 1%, KAT2A inh -8%, PLK1 PBD block -4%, DT40 TDP1 no CPT inconclusive and TDP1 cell CPT 26µM*.
For CCc1cc2cc(C)ccc2nc1SCC(=O)N1CCN(C(=O)c2ccco2)CC1 the results were VDR inh -9%, TDP1 block 6%, KAT2A inh -10%, PLK1 PBD block -8%, DT40 TDP1 no CPT 21µM* and TDP1 cell CPT 13µM*.
Screening COc1ccc2c(c1)C(=O)[C@@H](OC(=O)NCCOc1ccccc1)[C@H](c1ccc(OC)c(Br)c1)O2 returned VDR inh -1% and TDP1 block 3%.
`CCN(CC(=O)Nc1ccc(NC(C)=O)cc1)C(=O)/C=C/c1cn(-c2ccccc2)nc1-c1ccc(F)cc1` gave VDR inh -14%, KAT2A inh -7%, PLK1 PBD block -2%, DT40 TDP1 no CPT -1% and TDP1 cell CPT 2%.
`Cc1ccccc1CN1C(=O)c2ccccc2S(=O)c2ccc(C(=O)NC3CCC(C)CC3)cc21` (stereo unspecified) gave VDR inh -9%, TDP1 block 6%, KAT2A inh 1%, DT40 TDP1 no CPT -29% and TDP1 cell CPT inconclusive.
`CCN(CC)c1ccc(C(NC(=O)C(C)C)c2ccc3cccnc3c2O)cc1` (stereo unspecified) gave PLK1 PBD block -3%, DT40 TDP1 no CPT 2.9µM* and TDP1 cell CPT 2.9µM*.
For COc1ccc(N2CCN(C(=O)COC(=O)Cc3c(F)cccc3Cl)CC2)cc1 the results were VDR inh -9%, TDP1 block -1%, KAT2A inh 2%, PLK1 PBD block -7%, DT40 TDP1 no CPT -10% and TDP1 cell CPT inconclusive.
`CCOCc1cn(CC(=O)c2ccc([N+](=O)[O-])cc2)c(C)nc1=N` gave VDR inh 3%, TDP1 block 4%, KAT2A inh 2%, PLK1 PBD block -7%, DT40 TDP1 no CPT inconclusive and TDP1 cell CPT 23µM*.
Cc1ccc(-c2nc3ncccc3o2)cc1NC(=O)c1ccc2c(c1)OCO2 was read as VDR inh -5%, PLK1 PBD block -6%, DT40 TDP1 no CPT -13% and TDP1 cell CPT 2%.
For Cc1ccc2c(c1)-c1onc(C(=O)N(C)c3ccc(F)cc3)c1CO2 the results were VDR inh -4%, TDP1 block 1% and KAT2A inh -18%.
`O=C(O)CCC/C=C\C/C=C\C=C\[C@@H](O)C/C=C\CCCCCO` gave VDR inh 11% and TDP1 block 5%.

Source: PubChem BioAssay (National Center for Advancing Translational Sciences (NCATS))
